Rows were chosen to be rich in hits. Some 0.5% of all compounds tested hit in one or more screens of this group.
Tat transport – E. coli Tat export inhibitors, primary screen, MC4100, TorA-mCherry reporter, fluorescence, single point | inhibition, % at 10 µM | hit rate 0.036% among 340,000 | AID 488895, 2010;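 active = mean replicate inhibition at least 50% and at least half of replicates individually reaching 50%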;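 note: exported cargo escapes ClpAP degradation while cytoplasmic cargo is degraded and loses fluorescence; 0% = median of neutral control wells and 100% = median of NaSCN control wells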
E coli growth-1 – E. coli growth inhibition, primary screen, OD600; hit rate 0.21% among 330,000; Escherichia coli growth, 23 h; hits give low values; OD600 absorbance (no concentration beside the values); AID 1053175, 2014;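 active = OD600 absorbance below the run mean of sample wells minus 3.6 SD, in any replicate, cut at about 0.56 in these data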
E coli growth-2 – E. coli V3065 growth inhibition, primary screen, counter-screen for AddAB inhibitor project, absorbance, OD600 | 18 h | inhibition, % at 11.9 µM | hit rate 0.27% among 330,000;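 active = inhibition above the campaign's mean inhibition across all tested compounds plus 3 SD, cut at about 9.9% in these data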;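 note: uninfected addAB+ strain grown without phage in ampicillin broth; 0% = DMSO wells and 100% = ciprofloxacin 0.95 µg/ml wells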
AddAB inh – growth inhibition of E. coli expressing H. pylori AddAB, primary screen, AddAB inhibitor project, absorbance; inhibition, % at 11.9 µM; hit rate 0.29% among 330,000; in the data active = inhibition above about 12%;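 note: 0% = vehicle wells of infected cells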
phage Ecoli inh – growth loss of phage-infected E. coli, primary screen, RecBCD inhibitor project, absorbance, with phage, HTS | AID 651602, 2012 | hit rate 0.26% among 360,000 | inhibition, % at 11.9 µM; in the data active = inhibition above about 11%
AddAB conf – growth loss of phage-infected E. coli expressing H. pylori AddAB, confirmation, AddAB inhibitor project, absorbance, E. coli V3065, T4 phage, triplicate | inhibition, % at 11.9 µM | OD; T4 phage with gene 2 nonsense mutations | shares compounds with AddAB inh | hit rate 64% among 880;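 active = mean inhibition above a set limit taken from the earlier primary screen, cut at about 13% in these data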;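 note: higher means less bacterial growth since AddAB block lets phage replicate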
RecBCD counter – growth loss of RecBCD+ E. coli with mutant T4 phage, counter-screen for AddAB inhibitor project, absorbance, V66 E. coli; hit rate 73% among 880; OD growth; AID 488955, 2010; inhibition, % at 11.9 µM; shares compounds with AddAB inh;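 active = mean inhibition above the mean of solvent-only control wells plus 3 SD, cut at about 4% in these data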;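 note: optical density read after an 18 h incubation at 37 °C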
Bact viability – bacterial viability inhibition counter-screen, confirmation, counter-screen for AddAB inhibitor project, absorbance | shares compounds with AddAB inh | absorbance (AddAB counterscreen) | inhibition, % at 11.9 µM | hit rate 35% among 880; in the data active = inhibition above about 25%
RecBCD conf – growth loss of phage-infected RecBCD+ E. coli, confirmation, RecBCD inhibitor project, absorbance, E. coli V66, T4 gene 2 phage. shares compounds with phage Ecoli inh. E. coli V66 + T4 2- phage, growth OD. inhibition, % at 11.9 µM. hit rate 45% among 890;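 active = mean inhibition over triplicates exceeding the hit threshold derived in the original primary screen, cut at about 11% in these data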
Ecoli viability – E. coli viability inhibition, counter-screen for RecBCD inhibitor project, absorbance, high throughput; AID 651983, 2013; hit rate 29% among 890; absorbance (OD) growth; inhibition, % at 11.9 µM; shares compounds with phage Ecoli inh; in the data active = inhibition above about 20%;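 note: E. coli strain V66 grown with compound alone and no phage infection; 0% = bacteria with DMSO vehicle only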
AddAB counter – growth loss of phage-infected AddAB-carrying E. coli, confirmation, counter-screen for RecBCD inhibitor project, absorbance, E. coli V3065, T4 phage; shares compounds with phage Ecoli inh; hit rate 45% among 890; inhibition, % at 11.9 µM; AID 651984, 2013; E. coli expressing H. pylori AddAB + T4 phage, OD growth; gene 2 mutant T4, recBCD-deleted host;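 active = mean inhibition above the solvent-only control wells' mean plus 3 SD, cut at about 22% in these data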;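 note: higher means less bacterial growth from phage killing when AddAB is blocked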
* hit, by the source's call; ? = inconclusive; . = not tested or not shown; ! = not confirmed by another sample.

SMILES	Tat transport	E coli growth-1	E coli growth-2	AddAB inh	phage Ecoli inh	AddAB conf	RecBCD counter	Bact viability	RecBCD conf	Ecoli viability	AddAB counter
CCCCCC(CC(=O)NO)C(=O)NC(C(=O)N1CCCC1CO)C(C)C (stereo unspecified)	31	0.47	22*	22*	25*	19*	24*	15	18*	19	21
O=C(NNc1cc(Br)c(O)c(Br)c1)c1ccccc1	-9	0.52	97*	102*	78*	97*	50*	97*	39*	50*	101*
O=C(NNC(=S)NC(=O)c1ccco1)c1ccc(NC(=O)c2ccccc2)cc1	-8	0.57	3	1	0	.	.	.	.	.	.
COc1ccc(C(NC(C)=O)c2cc(Cl)c3cccnc3c2O)cc1OC (stereo unspecified)	-2	.	9	10	8	.	.	.	.	.	.
Cc1ccnc(NC(c2cccnc2)c2ccc3cccnc3c2O)c1 (stereo unspecified)	?	0.65	12*	12*	15*	12	12*	5	.	.	.
O=[N+]([O-])c1cc2cccnc2c2ncccc12	.	0.59	7	8	5	.	.	.	.	.	.
O=C(/C=C/c1cccs1)NC(=S)NNC(=O)c1ccccc1O	0	0.6	22*	26*	21*	19*	22*	20	11	17	23*
COc1ccc(C(=O)N/N=C(\C)c2ccccn2)cc1OC	0	.	1	1	-4	.	.	.	.	.	.
CCC(=O)NC(c1ccco1)c1cc(Cl)c2cccnc2c1O (stereo unspecified)	4	0.71	15*	16*	13*	5	11*	1	2	4	18
Cc1cc(C)c(NC(=O)c2cn3c4c(c(N5CCN(C)CC5)c(F)cc4c2=O)OCC3C)c(C)c1 (stereo unspecified)	36	0.049*	97*	97*	97*	101*	100*	101*	99*	100*	101*
CCN1CCN(C(=S)NC(=O)c2cc(OC)c(OC)c(OC)c2)CC1	2	0.7	2	1	2	.	.	.	.	.	.
NC(=NCCCCCCN=C(N)/N=C(\N)Nc1ccc(Cl)cc1)/N=C(\N)Nc1ccc(Cl)cc1	156*!	.	105*	103*	106*!	100*	101*	100*	104*	105*	104*
Cc1ccsc1C=NNS(=O)(=O)c1ccc([N+](=O)[O-])cc1	.	0.66	.	.	.	.	.	.	.	.	.
O=C(N/N=C/c1ccc([N+](=O)[O-])o1)C1CC1	7	.	73*	100*	35*	99*	23*	71*	12*	17	100*
CCOC1OC(C(=O)N2CCOCC2)=CC(c2coc3ccccc3c2=O)C1CCCO (stereo unspecified)	.	0.64	.	.	.	.	.	.	.	.	.
O=C(CSc1nc2ccc(Cl)cc2[nH]1)Nc1ccc2c(c1)CCC2	2	.	0	4	4	.	.	.	.	.	.
COc1ccc(NC(=O)CSc2ccc(-c3ccccn3)nn2)cc1OC	6	0.68	1	1	9	.	.	.	.	.	.
C=C1c2cccc(O)c2C(=O)C2C(=O)[C@]3(O)C(=O)C(C(N)=O)C(=O)[C@@H](N(C)C)[C@@H]3[C@@H](O)[C@H]12 (stereo partly specified)	145*	.	102*	100*	99*	101*	101*	99*	103*	105*	104*
O=C(CCCCO)CCCCCCCCC1NC(CO)C(O)C1OC1OC(CO)C(O)C(O)C1O (stereo unspecified)	.	0.7	.	.	.	.	.	.	.	.	.

Screening results: PubChem, several laboratories
